“And” between values parts separate entries of the source, which are not always exact repeats. Equal entries are not always repeated. Records with an inconclusive call do not appear. The source made the active and inactive calls. Calls follow the shape of the dose curve; as a rule, active = well fitted inhibition curve with a large enough effect; inconclusive = small, poorly fitted or top-dose-only effect; inactive = no such curve, though single readings can be large or run the other way. Numbered stars: 1 amine (or outer) side, 2 acyl side, 3 side chain; on linkers, the order of the positions; unused ones are H or OH. Bridge positions count the residues as written; N and C are the ends. Square brackets hold non-standard residues; d marks the D form. Peptide text beside a SMILES is read from it. I, II: the chains in the order shown. Actinocin(9to1) = Cc1c2oc3c(C)ccc(C(=O)[*:1])c3nc-2c(C(=O)[*:2])c(N)c1=O; NMeV = CN[C@H](C(=O)O)C(C)C; Sar = CNCC(=O)O
test: Tertiary RLuc qRT-PCR qHTS assay for Zika virus inhibitors (AID 1347169); conditions: infected Vero cells, reporter luminescence, 48-72 h; series mostly up to 5.25 µM; also: nearly all actives have a fitted effect of over 55% in size
Outline: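 Vero cells (1,000 per well) plated overnight at 37 degrees C, treated with compound in DMSO, then infected with recombinant ZIKV-RLuc (Cambodian) at MOI 1-2 for 48-72 hrs. Live-cell Renilla luciferase substrate added; luminescence read after 1-1.5 hrs.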
Potency is read from the fitted curve at half-maximal effect.

Row | Compound | Potency
1 | Nc1nc2ncc(CNc3ccc(C(=O)N[C@@H](CCC(=O)O)C(=O)O)cc3)nc2c(=O)[nH]1 | inactive
2 | CCCCC(CC)CN=C(N)NC(N)=NCCCCCCN=C(N)NC(N)=NCC(CC)CCCC (stereo not drawn) | 3700 nM (active)
3 | Nc1ccn([C@@H]2O[C@H](CO)[C@@H](O)C2(F)F)c(=O)n1 | 30.2 nM (active)
4 | Oc1c(Cl)cc(Cl)cc1Sc1cc(Cl)cc(Cl)c1O | inactive
5 | O=C(Nc1ccc(Oc2ccc(Cl)cc2)c(Cl)c1)c1cc(I)cc(I)c1O | 26200 nM (active)
6 | COc1c(C)c2c(c(O)c1C/C=C(\C)CCC(=O)O)C(=O)OC2 | 739 nM (active)
7 | Cc1c2oc3c(C)ccc(C(=O)N[C@@H]4C(=O)N[C@H](C(C)C)C(=O)N5CCC[C@H]5C(=O)N(C)CC(=O)N(C)[C@@H](C(C)C)C(=O)O[C@@H]4C)c3nc-2c(C(=O)N[C@@H]2C(=O)N[C@H](C(C)C)C(=O)N3CCC[C@H]3C(=O)N(C)CC(=O)N(C)[C@@H](C(C)C)C(=O)O[C@@H]2C)c(N)c1=O (I: T[dV]P[Sar][NMeV] / II: T[dV]P[Sar][NMeV]; ester I:1-I:C, II:1-II:C; linker I:N-II:N via Actinocin(9to1)) | 165 nM (active)
8 | CC(C)(C)CC(C)(C)c1ccc(OCCOCC[N+](C)(C)Cc2ccccc2)cc1 | 33 µM (active) and 13.1 µM (active) and 10.4 µM (active)
